KCNQ2 inh: rat KCNQ2 potassium channel inhibitors, primary screen, cell-based, CHO-K1, FluxOR thallium flux, B-score; 20 min; hits give low values; AID 2156, 2009; 310,000 compounds, 1.1% hits; B-score at 10 µM;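 active means fluorescence ratio B-score at most minus 3 library SDs, with starting brightness B-score within 2 library SDs, cut at about -5.5 in these data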
KCNQ2 enhance: potentiators of rat KCNQ2 potassium channel; Potassium voltage-gated channel subfamily KQT member 2 (Rattus norvegicus), O88943; CHO-K1 KCNQ2, FluxOR thallium flux fluorescence; hits give high values; B-score at 10 µM; 310,000 compounds, 0.54% hits; AID 2239, 2010;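 active means fluorescence ratio B-score at least 3 SD of library B-scores, with initial fluorescence B-score within 3 of them, cut at about 5.3 in these data; same plate scores as AID 2156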;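 further: B-score of peak minus minimum over baseline fluorescence ratio after K+ and Tl+ stimulus; positive B-score means potentiation of KCNQ2 with more thallium influx and brighter signal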
An asterisk follows results filed as active; i = inactive; . = no result given. This is a sample that favours compounds with a hit; in the whole collection about 1.6% have one here.

SMILES | KCNQ2 inh | KCNQ2 enhance
CCCOc1ccc(C(=O)NC(=S)N2CCN(c3cc4c(cc3F)c(=O)c(C(=O)O)cn4CC)CC2)cc1 | i | 0.08
O=C(CCC(=O)N1CCOc2ccc(Cl)cc21)NCCCN1CCN(c2ccccc2F)CC1 | i | 1.1
COc1cc(CC(=O)Nc2ccc3c(c2)CCC3)cc(OC)c1OC | i | 0.88
Cc1ccc(N(C(=O)c2ccccc2Cl)C2=NC(C)CS2)c(C)c1 (configuration not stated) | -6* | -6
COc1ccccc1C(=O)NC(=O)COC(=O)c1nc2nc(C)cc(C)n2n1 | i | .
CCN(CC)C(=O)c1ccc(NS(=O)(=O)c2ccc3[nH]c(=O)[nH]c3c2)cc1 | i | .
CCC1(C)Cc2ccccc2-c2[nH]c(=S)[nH]c(=O)c21 (configuration not stated) | i | 1.2
Clc1ccc(/C=C/c2nc3ccccc3[nH]2)cc1 | i | .
CCOC(=O)c1nnn(-c2nonc2N)c1CSc1ccccc1 | i | 0.21
COc1cccc(C(=O)NN=C2CCCC2)c1 | i | .
O=C(O)c1ccc(Nc2ncc([N+](=O)[O-])cc2[N+](=O)[O-])cc1 | i | 0.48
Cc1ccc(OCCOCCN2CCN(C)CC2)c(C(C)(C)C)c1 | i | 0.05
COc1ccc2nc3oc(C(=O)N4CCN(c5cccc(C(F)(F)F)c5)CC4)cc3cc2c1 | i | .
O=c1c(-c2ccccc2)c(-c2ccccc2)oc2cc(O)cc(O)c12 | -5.8* | -5.8
CCOc1cccc(CNCCO)c1OCc1ccc(Cl)cc1 | i | 0.75
Fc1ccccc1C1CC(c2ccco2)=Nc2ccccc2S1 (configuration not stated) | -7.3* | -7.3
CC(C)OC(=O)COc1cc(O)c2c(=O)cc(-c3ccccc3)oc2c1 | i | .
COc1cc(CNC(=O)c2cccc(COc3ccc(Cl)cc3)c2)cc(OC)c1 | -5.9* | -5.9
CCOC(=O)Cn1c(=NC(=O)CSC(C)=O)sc2ccccc21 | -6.8* | -6.8
Cc1nn(-c2ccccc2)c(Cl)c1CN(C(=O)CCl)c1cccc2ccccc12 | i | .
COc1ccccc1-c1cc(C(=O)N2CCc3ccccc3C2)c2ccccc2n1 | i | .
Cc1cc(OCc2cc(C(=O)N(C)CCOc3ccccc3)no2)cc(C)c1Cl | -5.7* | -5.7
COC(=O)CNC(c1ccccc1)c1cc(Br)ccc1NC(=O)OCc1ccccc1 (configuration not stated) | -7.4* | -7.4
COc1ccc(Cc2nnc(SCC(=O)Nc3ccc(N4CCOCC4)cc3)o2)cc1 | i | 1.5
CNC(=S)N1CCN(c2nc3ccccc3s2)CC1 | i | .
SMILES | KCNQ2 inh | KCNQ2 enhance
CCCCn1c(N)c(N(CC(C)C)C(=O)CSC(C)C(=O)Nc2cc(C)on2)c(=O)[nH]c1=O (configuration not stated) | i | .
Cc1ccccc1COC[C@H](CC(C)C)N1CCN(C(=O)c2cccc(C(F)(F)F)c2)CCC1=O | -6.9* | -6.9
CC(NCC(O)COc1ccc2ccccc2c1)c1ccccc1 (configuration not stated) | i | 0.03
CSCCC(NS(=O)(=O)c1ccc(Cl)cc1)C(=O)OCc1c(Cl)cccc1Cl (configuration not stated) | i | .
COc1c(CC=C(C)C)cc(C2CC(=O)c3c(O)cc(O)cc3O2)cc1CC=C(C)C (configuration not stated) | -5.6* | -5.6
O=C(NCC1CCCN(Cc2ccc3nonc3c2)C1)c1cccc(C(F)(F)F)c1 (configuration not stated) | -5.7* | -5.7
C/C(=C\c1ccc(F)cc1)C(=O)c1c(C)cc(C)[nH]c1=O | i | 0.51
COc1cccc(C(=O)OCC(=O)NCCCc2ccccc2)c1 | i | .
O=C(Nc1cccc(C(F)(F)F)c1)c1cccnc1N1CCN(c2ccccc2)CC1 | -7* | -7
O=C(Nc1cn(-c2ccccc2)nc1-c1ccc(Cl)cc1)c1ccccc1 | i | .
Cc1cccc(OCCC(=O)Nc2ccc(Cl)cc2F)c1 | i | 2.9
CCN(CC)C(=O)C(Sc1nnnn1-c1ccc(O)cc1)c1ccccc1 (configuration not stated) | -6.1* | -6.1
Cc1ccc(C)n1-c1ccc(C(=O)NN)s1 | -5.7* | -5.7
CC12CCC(C/C1=N\N=C1\NC(=O)/C(=C\c3ccc(Cl)cc3)S1)C2(C)C (configuration not stated) | i | 13*
Cc1ccc(C)c(N2CCN(C(=O)CCCOc3cc(=O)n(C)c4ccccc34)CC2)c1 | -6.4* | -6.4
COc1ccc(-c2cc(C(=O)N(C)Cc3cccc(OC)c3OC)c3ccccc3n2)cc1OC | i | .
O=C(NC(=S)Nc1nc(-c2ccc(Br)cc2)cs1)c1ccco1 | i | 5.1
Oc1ccc(/C=N/Nc2nc(N3CCCCCC3)nc(N3CCCCCC3)n2)c(O)c1 | i | .
CCC(C)(C)n1nnnc1CN1CCN(C(c2ccccc2)c2ccccc2)CC1 | i | .
COc1ccc(C)cc1NC(=O)CCNS(=O)(=O)c1ccc2c(c1)CC(C)N2C(C)=O (configuration not stated) | i | .
N#Cc1ccc(COC(=O)c2ccc(N3CCCC3)c([N+](=O)[O-])c2)cc1 | -6.8* | -6.8
O=C(Nc1ccc(F)c(F)c1)c1cnc(-c2ccccc2)nc1-c1ccccc1 | -5.6* | -5.6
CCOc1ccccc1NC(=O)C(OC(=O)c1ccccc1O)c1ccccc1 (configuration not stated) | i | .
CNCc1c(C)nn(-c2ccccc2)c1C | i | 10*
Cc1cc(C)c2nc(NNC(=O)c3ccc(S(=O)(=O)N4CCCC(C)C4)cc3)sc2c1 (configuration not stated) | i | 1.8
SMILES | KCNQ2 inh | KCNQ2 enhance
CCOc1cccc(C(=O)NNC(=O)C2C3C=CC(C3)C2C(=O)O)c1 (configuration not stated) | i | 0.28
COc1ccc2c(c1)CC(C(=O)Nc1ccc(Cl)cc1)/C(=N/O)O2 (configuration not stated) | i | .
O=C(Nc1nnc(C2=COCCO2)o1)c1cccc(F)c1 | i | 2.5
Cc1ccc(C(=O)NCc2ccccn2)cc1S(=O)(=O)N1CCCCC1 | i | 0.73
Cc1ccc(C(=O)C(OC(=O)CN2C(=O)c3ccccc3C2=O)c2ccccc2)cc1 (configuration not stated) | i | 1.9
Cc1ccc(S(=O)(=O)Nc2ccccc2CNC2CCCCC2)cc1 | i | 2
Nc1nc(CSCCO)nc(Nc2ccccc2)n1 | i | 0.22
COc1cc(OC)cc(-c2cc3nc4c(c(N5CCN(c6ncccn6)CC5)n3n2)CCCC4)c1 | -6.2* | -6.2
COc1ccccc1-c1nc(=S)c(C(C)=O)c(C)[nH]1 | i | 0.12
Cc1ccc(N=C2NC(=O)CS2)cc1C | i | 1.6
CN(c1ccccc1)S(=O)(=O)c1cccc(NC(=O)COC(=O)C2CCCCC2)c1 | i | .
O=C1OC(c2ccccc2)=NC12CC2c1ccc(Cl)cc1 (configuration not stated) | i | .
O=S(=O)(c1ccccc1F)N1CCc2ccccc2C1 | i | 0.23
CC(CCc1ccc(O)cc1)NC1C2CC3CC(C2)CC1C3 (configuration not stated) | i | 0.58
COc1ccccc1NC(=O)CNC(c1ccccc1)c1ccccc1 | -6.1* | -6.1
O=C(CCN1CCOCC1)N1c2ccccc2Sc2ccc(Cl)cc21 | i | .
O=C(Nc1cc(Sc2nc3ccccc3s2)cc([N+](=O)[O-])c1)c1ccccc1F | -6* | -6
CC(C)(C)N(NC(=O)OCc1ccccc1)C(=O)c1ccccc1Cl | i | 7.7*

Assay outcomes: PubChem BioAssay, Johns Hopkins Ion Channel Center
